Records with an inconclusive call do not appear. A number with no mark means an inactive call. Calls of active or inactive are those of the source. Calls come from the whole dose curve; as a rule, active = well fitted cell-killing curve with a large enough effect in the repeat runs; inconclusive = weak or mixed curves, or effect the other way; inactive = flat fitted curve, though single readings scatter.
experiment: cAMP Responsive Elements (CRE) small molecule agonists, cell-based qHTS assay: qHTS cell viability counter screen (AID 2060914); settings: CRE-bla HEK293T viability, CellTiter-Glo luminescence, 5 h; series mostly up to 92.4 µM; activity change, negative = cytotoxicity: at the top concentration;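 note: viability read after 3 h of compound exposure; nearly all actives have a fitted effect of over 50% in size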
Source text: National Center for Advancing Translational Sciences [NCATS]
Division of Preclinical Innovation [DPI]
U.S. Environmental Protection Agency [EPA]
National Institutes of Environmental Health Sciences [NIEHS]
National Toxicology Program [NTP]
U.S. Food and Drug Administration [FDA]
CREB (cyclic-AMP Responsive Element Binding Protein) is a cellular transcription factor. It binds to certain DNA sequences called cAMP Responsive Elements (CRE) and regulates the transcription of the genes. […] This cell line can be used to find agonists/antagonists of the cyclic AMP signaling pathway. The activation of the report gene under culture conditions can be detected by fluorescence intensity. This cell line has been used to screen the Tox21 10K compound library to identify agonists that induce oxidative stress. The cytotoxicity of the Tox21 compound library against the CRE-bla cell line was tested in parallel by measuring the cell viability using CellTiter-Glo assay (Promega, Madison, WI) in the same wells.
Tox21 Assay Protocol Summary:
CRE-bla Hek 293T cells were suspended in assay medium (DMEM containing 10% dialyzed FBS, 0.1 mM NEAA, 1 mM sodium pyruvate and 25 mM HEPES) and dispensed at 2,000 cells/5 uL /well into 1536-well black wall/clear bottom plates using a Multidrop Combi (ThermoFisher Scientific, Waltham, MA) dispenser. After the assay plates were incubated at 37 C/5% CO2 for 18 hrs, 23 nL of compounds dissolved in DMSO, positive controls or DMSO only was transferred to the assay plate by a pintool workstation (Kalypsys, San Diego, CA). After the plates were incubated at 37 C/5% CO2 for 3 hrs, 1 uL of LiveBLAzer B/G FRET substrate (Invitrogen, Carlsbad, CA) was added to each well using Bioraptr Flying Reagent Dispenser (FRD, Aurora Discovery, San Diego, CA). The plates were incubated at room temperature for 2 h, then fluorescence intensities were measured using an Envision plate reader (PerkinElmer, Shelton, CT) at Excitation 405nm, Emission 460nm and 530nm. The % activity was determined from the ratio of 460nm/530nm. For cell viability readout that measures cytotoxicity, 4 uL /well of CellTiter-Glo reagent was added into the assay plates using Bioraptr FRD. After 30 min incubation at room temperature, the luminescence intensity in the assay plates was measured using a ViewLux (PerkinElmer, Shelton, CT) plate reader.
% is set by controls: 0 for no effect and ±100 for the full control effect; potency is the fitted concentration of half-maximal effect.

Row | Structure (SMILES) | activity change, negative = cytotoxicity | Potency
1 | C/C(=C(\CCOP(=O)(O)O)SC(=O)c1ccccc1)N(C=O)Cc1cnc(C)nc1N | -13.5% [at 8.39 µM] | –
2 | CC(COCC(C)OC(=O)c1ccccc1)OC(=O)c1ccccc1 (stereo not given) | – | inactive
3 | O=C(CC(=O)c1ccccc1)c1ccccc1 | -11.1% | –
4 | O=C(O)c1ccc(S(=O)(=O)N(Cl)Cl)cc1 | – | inactive
5 | CN(C)CCCN1c2ccccc2Sc2ccc(Cl)cc21 | – | inactive
6 | CCOC(=O)N1CCC(Nc2ccc(Cl)cc2N)CC1 | -1.53% [at 42.5 µM] | –
7 | Cc1cc(Cl)c(C)cc1Cl | -5.95% | –
8 | NS(=O)(=O)c1cc2c(cc1Cl)NCNS2(=O)=O | – | inactive
9 | Cc1cnc(NS(=O)(=O)c2ccc(N)cc2)nc1 | 6.42% [at 42.5 µM] | –
10 | CC(C)(O)CCc1ccccc1 | -1.13% | –
11 | Cc1cc(O)c2c(c1)C(=O)c1cccc(O)c1C2=O | -1.42% [at 42.5 µM] | –
12 | C1CC(COCC2CO2)CCC1COCC1CO1 (stereo not given) | -5.06% | –
13 | CC1CCC(C(C)(C)O)CC1 (stereo not given) | -14.7% | –
14 | C[C@@H]1CCN(C(=O)[C@H](CCCN=C(N)N)NS(=O)(=O)c2cccc3c2NC[C@H](C)C3)[C@@H](C(=O)O)C1 | -0.703% [at 42.5 µM] | –
15 | CC(C)(C)NCC(O)COc1ccc(NC(=O)NC2CCCCC2)cc1 (stereo not given) | 0.422% [at 42.5 µM] | –
16 | Cc1cc(C(C#N)c2ccc(Cl)cc2)c(Cl)cc1NC(=O)c1cc(I)cc(I)c1O (stereo not given) | -10.3% [at 42.5 µM] | –
17 | COC(=O)[C@@H]1[C@H]2C[C@H]3c4[nH]c5ccccc5c4CCN3C[C@@H]2CC[C@@H]1O | 0.46% [at 42.5 µM] | –
18 | CN(C)c1cc(NC(=O)CNC(C)(C)C)c(O)c2c1C[C@H]1C[C@H]3[C@H](N(C)C)C(=O)C(C(N)=O)=C(O)[C@@]3(O)C(=O)C1=C2O | 8.96% [at 42.5 µM] | –
19 | Cc1ccc(C)c(S(=O)(=O)O)c1 | – | inactive
20 | O=C(c1ccccc1)c1ccc(O)cc1 | -7.3% | –

Row | Structure (SMILES) | activity change, negative = cytotoxicity | Potency
21 | Nc1ccc(S(=O)(=O)Nc2ccccn2)cc1 | -0.721% [at 42.5 µM] | –
22 | CC(C)CC(C)O (stereo not given) | – | inactive
23 | Cc1cc2c(C(C)C)c(O)c(O)c(C=O)c2c(O)c1-c1c(C)cc2c(C(C)C)c(O)c(O)c(C=O)c2c1O | – | 26.6 µM (active)
24 | Oc1c(I)cc(Cl)c2cccnc12 | – | inactive
25 | O=[N+]([O-])c1ccc(Oc2ccc([N+](=O)[O-])cc2)cc1 | 0.522% | –
26 | COc1nc(C)nc(N)n1 | 0.284% | –
27 | COc1cc(C)ccc1O | 0.449% | –
28 | C[C@@H](O[C@H]1OCCN(Cc2n[nH]c(=O)[nH]2)[C@H]1c1ccc(F)cc1)c1cc(C(F)(F)F)cc(C(F)(F)F)c1 | -13.6% [at 42.5 µM] | –
29 | CCOC(=O)CC(O)(CC(=O)OCC)C(=O)OCC | -0.0766% | –
30 | COc1ccccc1N1CCN(CCCNc2cc(=O)n(C)c(=O)n2C)CC1 | 1.97% [at 42.5 µM] | –
31 | CC(=O)CCCCn1c(=O)c2c(ncn2C)n(C)c1=O | -0.183% [at 42.5 µM] | –
32 | CN(CCOc1ccc(NS(C)(=O)=O)cc1)CCc1ccc(NS(C)(=O)=O)cc1 | -1.72% [at 42.5 µM] | –
33 | Cn1sccc1=O | – | inactive
34 | CCN=C1C=CC(=C(c2ccc(N(CC)CC)cc2)c2ccc(N(CC)CC)cc2)c2ccccc21 | – | 30.5 µM (active)
35 | Cc1c(C(=O)c2c[nH]n(C)c2=O)ccc(S(C)(=O)=O)c1C1=NOCC1 | -7.22% [at 42.5 µM] | –
36 | CCN(Cc1ccncc1)C(=O)C(CO)c1ccccc1 (stereo not given) | -0.0366% [at 42.5 µM] | –
37 | O=C(Oc1ccccc1)c1ccccc1 | – | inactive
38 | O=C(O)Cc1sc(-c2ccccc2)nc1-c1ccc(Cl)cc1 | 8.42% [at 42.5 µM] | –
39 | C=CCc1ccc(O)c(OC)c1 | – | inactive
40 | CCc1nn(CCCN2CCN(c3cccc(Cl)c3)CC2)c(=O)n1CCOc1ccccc1 | -17.6% [at 42.5 µM] | –
